The sample as a whole holds a higher share of hits than the screen did.
Dicer processing – human Dicer pre-microRNA cleavage inhibition. Q9UPY3. cat-ELCCA pre-miR-21 Dicer processing, chemiluminescence; stronger effect = higher value. hit rate 6% among 47,000. z-score at 25 µM. AID 1347074; in the data active = z-score above about 3, passing the limit was not always enough;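 also: higher signal means more uncleaved substrate so more Dicer inhibition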
Numbers stand for hits; - = inactive.

SMILES	Dicer processing
CCOC(=O)c1c(O)c(O)c(C(=O)OCC)n1-c1ccccc1	-
CCC(C)OC(=O)C1=C(C)NC2=C(C(=O)CC(c3ccccc3)C2)C1c1cccc(OC)c1OC (stereo unspecified)	-
O=c1c(-c2ccccc2)c(C(F)(F)F)oc2c(CN3CCCC3)c(O)ccc12	-
O=C(CO/N=C/c1ccc(Cl)cc1Cl)NNC(=S)Nc1cc(Cl)ccc1Cl	5.6
Cc1c2c(=O)n(-c3ccccc3)[nH]c2cc(=O)n1Cc1cccnc1	-
C/C(N)=N/C(=S)Nc1ccc(Cl)cc1	-
Fc1cccc(CN2CCN(C3CCCC3)CC2)c1	3.8
COc1ccc(Cc2nc(S(=O)(=O)c3ccccc3)c(NCc3ccccc3)o2)cc1	-
O=c1oc2ccccc2c2c1nnn2C1CCCCC1	-
CCOC(=O)c1c(C)c(C)n(CC2CC2)c1NC(=O)c1ccc(Cl)cc1	-
COC(=O)c1sc(SC)c(C(C)=O)c1C	-
O=S(=O)(c1ccccc1)N(Cc1ccc(Cl)cc1)c1ncc(C(F)(F)F)cc1Cl	-
O=C(CNC1CCCCC1)Nc1cc(Cl)cc(Cl)c1	-
O=C1c2ccc([N+](=O)[O-])cc2C(=O)N1CNc1ccc(Cl)cc1	-
O=S(=O)(NC1CCN(Cc2ccccc2)CC1)c1cccc(C(F)(F)F)c1	3
COc1ccc(NC(=O)c2cc(C(C)(C)C)nn2Cc2ccc(F)cc2)cc1OC1CCCC1	-
CCOC(=O)c1c(C)oc2ccc(OC(=O)N3CCOCC3)cc12	-
Cc1ccc(S(=O)(=O)N2CCSC2c2cccc(Cl)c2)cc1 (stereo unspecified)	-
O=c1c2ccccc2oc2cc(O)ccc12	-
O=C1CC(c2ccccc2)C(=O)N1c1cc(Cl)cc(Cl)c1 (stereo unspecified)	5.3
Cc1ccc(S(=O)(=O)NC2=NCN(Cc3ccccc3)CN2)cc1	4.6
COc1ccc(C2Nc3ccccc3-c3cc(C)nn32)cc1OC (stereo unspecified)	-
Cc1ccc(S(=O)(=O)NC2=NCN(CCc3ccccc3)CN2)cc1	-
CCOC(=O)/C(C)=N/Nc1ccccc1	-
CCOc1ccc(C2C(C(=O)OC)=C(C)NC3=C2C(=O)CC(c2ccc(OC)c(OC)c2)C3)cc1 (stereo unspecified)	3.19
SMILES	Dicer processing
Oc1ccccc1Nc1nc(-c2cccnc2)nc2ccccc12	11
CN(NC(=O)c1c(Cl)cccc1Cl)C(=S)NC(C)(C)C	-
CCOC(=O)NC1=C(C#N)C=Nc2ccccc2N1	22.9
Cc1ccc(Cl)cc1NCN1C(=O)CNC1=S	-
NC(=S)Cc1cc(C(F)(F)F)cc(C(F)(F)F)c1	-
CCOC(=O)c1sc(SC)c2c1CCC=C2	-
O=C1c2oc3ccccc3c(=O)c2C(c2cccc(Cl)c2)N1c1ccccn1 (stereo unspecified)	-
Nc1c(Cl)ncnc1NCCCn1ccnc1	-
CCOc1c(Nc2ccccc2O)c(=O)c1=O	4.1
CCC1C2=C(CC(C)(C)CC2=O)Nc2c1c(C)nn2-c1ccccc1 (stereo unspecified)	-
COc1nc2c(c(-c3ccco3)c1C#N)Cc1ccccc1-2	-
CC(=O)C(Sc1ccc(Cl)cc1)C(C)=O	-
CCOC(=O)n1c(=S)oc2ccccc21	-
COc1ccc(/C=C/c2nn3c(Cc4ccccc4)nnc3s2)cc1	-
Cc1cccc2nc(-c3cccs3)oc(=O)c12	-
CC1=C(C(=O)OC(C)C)C(c2cccc3ccccc23)C2=C(CC(C)(C)CC2=O)N1 (stereo unspecified)	-
CCOC(=O)C1(C)C=C(Nc2ccc(OC)cc2)C(=O)N1c1ccc(OC)cc1 (stereo unspecified)	-
Cc1c(Cl)cccc1NC(=S)N1CCCCC1CCN1CCCCC1 (stereo unspecified)	-
Nc1ncnc2c1ncn2CC(O)CO (stereo unspecified)	6.8
O=c1[nH]c2c(cnn2-c2ccccc2)c(=O)n1-c1ccccc1	-
CCCOC(=O)CN1C(=O)C2C3c4ccccc4C(c4ccccc43)C2C1=O (stereo unspecified)	-
O=C(Nc1nc2c(ccc3ccccc32)s1)c1ccco1	5.7
O/N=C1\CCCc2[nH]c3ccccc3c21	5.1
Cc1nn(-c2ccccc2)nc1C(=O)ONC(=O)c1ccco1	-
CCOc1cc(C2Nc3ccccc3NC3=C2C(=O)CC(c2ccccc2)C3)cc(Cl)c1O (stereo unspecified)	-
FC(F)(F)Oc1ccc(NC(=S)N2CCc3c([nH]c4ccccc34)C2C(F)(F)F)cc1 (stereo unspecified)	-
COC(=O)Nc1cc(OC)cc(C(F)(F)F)c1	-
CC(C)(C)c1ccc(-c2cc3ncnc(Nc4ccccc4)c3s2)cc1	-
Cc1ccc(C(C)C)c(OCCCN2C(=O)C(=O)c3cccc(C)c32)c1	-

Compound activity deposited in PubChem by Center for Chemical Genomics, University of Michigan.
